# An excerpt weighted towards active compounds, which were near 2.8% of everything screened.
# HEK293 tox: cytotoxic in the GLP-1 receptor inverse agonist counter-screen; HEK293 cAMP-luciferase reporter cells, luminescence, 24 h; Potency, µM (top dose mostly 38.3 µM), without a hit: at the highest dose activity change, negative = inhibition, usual class: inhibitors; 0.13% of 410,000 active;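 note: loss of luciferase light is scored as toxicity; % is set by controls: 0 for no effect and ±100 for the full control effect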
#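 Seeding density was 200 cells/uL; after overnight-length (12 h) culture, 23 nL compounds went on for 24 h at 37 °C. Readout used a luciferase detection reagent, luminescence taken after 12 min at room temperature.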
# GLP1R ag: agonists of human GLP-1 receptor; P43220; HEK293 GLP-1R CRE-luciferase, luminescence, 4-6 h; cells express a hypersensitive GLP-1R form; Potency, µM (highest dose often 45.6 µM), without a hit: top-dose activation, hits mostly activators; 0.007% of 380,000 active; AID 624172; note: % of control where 0% means no effect
# Target sequence (P43220 whole entry, looked up): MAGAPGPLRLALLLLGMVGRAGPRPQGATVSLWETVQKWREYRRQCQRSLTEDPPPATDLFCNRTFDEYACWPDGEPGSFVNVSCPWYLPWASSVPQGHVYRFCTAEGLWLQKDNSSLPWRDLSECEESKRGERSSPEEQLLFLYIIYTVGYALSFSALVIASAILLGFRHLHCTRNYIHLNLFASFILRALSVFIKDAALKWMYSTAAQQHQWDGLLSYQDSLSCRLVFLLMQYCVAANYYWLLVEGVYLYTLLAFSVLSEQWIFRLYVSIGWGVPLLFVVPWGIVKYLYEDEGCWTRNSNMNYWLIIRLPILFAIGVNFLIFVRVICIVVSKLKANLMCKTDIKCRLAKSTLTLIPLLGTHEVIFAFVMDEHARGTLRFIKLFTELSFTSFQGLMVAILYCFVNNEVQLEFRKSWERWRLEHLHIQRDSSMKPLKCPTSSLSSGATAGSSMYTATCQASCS
# GLP1R inv ag: GLP-1 receptor (human) inverse agonism. P43220. HEK293 GLP-1R CRE-luciferase, luminescence, 24 h; GLP-1R form is constitutively active. Potency, µM (series often up to 38.3 µM), without a hit: top-dose activity change, negative = inhibition, actives largely listed as inhibitors. 1.6% of 410,000 active. AID 624417; note: % is set by controls: 0 for no effect and ±100 for the full control effect; nearly all actives have a fitted effect of over 55% in size
#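 HEK293 cells stably co-expressing a cAMP-responsive luciferase reporter and constitutively active GLP-1R were seeded, incubated 12 h, then exposed to compounds for 24 h at 37 C. Luminescence was read 12 min after detection reagent; inverse agonists lower signal.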
# BRCA1 expr act: activators of BRCA1 expression; MCF7-BRCA1-FFLuc reporter, luminescence, 48 h; response scale: scaled: vehicle 0%, 10 µM genistein 100%; Potency, µM (titrated, usually from 46.1 µM), without a hit: top-dose activation, hits mostly activators; 1.1% of 380,000 active; AID 624202; note: nearly all actives have a fitted effect of over 80% in size
#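 Activators of BRCA1 expression were detected as increased firefly luciferase luminescence in engineered MCF7 cells after 48 h compound incubation. Signals were scaled to genistein 10 microM as full activation.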
# Mito fusion yeast: mitochondrial division inhibition or fusion activation | S. cerevisiae fusion-defective mutant growth rescue, CellTiterGlo 48 h | Potency, µM (doses to about 46.1 µM), for inactives: at the top dose growth rescue (activation), hits mostly activators | 0.23% of 320,000 active; note: % of control where 0% means no effect; nearly all actives have a fitted effect of over 45% in size
#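 S. cerevisiae fusion-defective temperature-sensitive mutants (e.g. fzo1-1, mgm1-5) grown 48 h at 37C in YPEG (ethanol/glycerol non-fermentable) medium with 23 nl compound per well; growth rescue read as CellTiterGlo luminescence.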
# Numbers without * were called inactive; u = inconclusive; x = no result shown; ! = not active in a repeat; [ ] = another dose, or the depositor's remark. Calls come from the whole dose curve; as a rule, active = well fitted curve in the direction sought with a large enough effect; inconclusive = small, poorly fitted or top-dose-only effect, or another doubt; inactive = no such curve, though single readings can be large; an effect the other way counts as inactive or inconclusive. Potency is the fitted concentration of half-maximal effect.
SMILES,HEK293 tox,GLP1R ag,GLP1R inv ag,BRCA1 expr act,Mito fusion yeast
COc1ccc(OCc2cc(C(=O)N3CCSCC3)no2)c(Cl)c1,1%,15%,u,11µM*,-7%
CC(NC(=S)NC1CCC(C(C)(C)C)CC1)c1ccccc1 (centres undefined),-11%,4%,10µM*,-26%,-16%
Cc1ccc(NNC(=O)c2cc(C(C)(C)C)nn2Cc2ccccc2)cc1,4%,-1%,3.2µM*,-25%,-3%
COc1ccc(/C=C/C(=O)N2CCCc3ccccc32)c(OC)c1,-8%,u,u,2%,u
Cc1cc(C(=O)COC(=O)c2ccc(O)cc2)c(C)n1CC(F)(F)F,-12%,19%,u,7.9µM*,11%
COc1ccc(NC(=O)c2ccc3nccnc3c2)cc1,-13%,-14%,-13%,2.8µM*,-1%
COc1ccc(-c2cc(=O)oc3c(C)c(OC(C)C(C)=O)ccc23)cc1 (centres undefined),5%,23%,-29%,-17%,22µM*
CCOc1ccc(C(C(=O)NC2CCCC2)N(Cc2ccccc2)C(=O)c2nsc(Cl)c2Cl)cc1 (centres undefined),3%,-4%,10µM*,-35%,u
O=C(NC(=S)N1CCN(c2ccc(Cl)cc2[N+](=O)[O-])CC1)c1cccs1,5.6µM*,-22%,10µM*,-23%,30%
CCCN(CC(=O)Nc1ccccc1OC)C(=O)c1cccc(S(=O)(=O)Nc2ccc(OC)cc2)c1,-17%,1%,-15%,-35%,-1%
CC(=O)Nc1cccc(-c2ccnc3c2CC(C(=O)NCc2cccc(Cl)c2)O3)c1 (centres undefined),-13%,13%,u,-39%,x
O=C(Nc1ccc2c(c1)OCO2)Nc1ccccn1,-2%,-6%,6%,2.5µM*,-12%
CCc1cccc(C)c1NC(=O)CN(C)Cc1cccc(F)c1,-3%,4%,8.9µM*,-43%,17%
Cc1noc(C)c1COc1ccccc1C(=O)NCCc1ccc(S(N)(=O)=O)cc1,-3%,8%,6%,-9%,-1%
Oc1oc(-c2ccccc2)nc1C=Nc1cccc2ccccc12,-2%,0%,-27%,-68%,11µM*
Cn1c(CO)cnc1SCC(=O)c1ccc(F)cc1,-13%,-4%,-24%,10µM*,-4%
CC(C)(Cc1ccc(O)cc1)NC(=O)SCc1ccccc1,3%,13%,13µM*,-17%,7%
c1ccc(CN=C2NN=C(c3ccccc3)CS2)cc1,5%[0.307 µM],-11%,-17%[0.307 µM],68%,0%
O=C(Nc1cc(Oc2ccc(Cl)cc2)cc([N+](=O)[O-])c1)c1ccco1,-29%,-5%,u,-54%,-2%
COCCOC(=O)c1c(C)oc2ccc(OCC=C(C)C)cc12,19%,11%,0%,-1%,0%
COc1cccc(N2CCN(c3cnc4ccccc4n3)CC2)c1,11%,17%,1%,2µM*,-9%
COc1ccc(OC(C)C(=O)N(C)Cc2nc(-c3ccccc3)no2)cc1 (centres undefined),1%,8%,-29%,-41%,-9%
Cc1ccc(-c2nnc(CSc3nnc(COc4ccccc4)n3-c3ccccc3)o2)cc1,-7%,3%,10µM*,-24%,u
O=C(Nc1nccs1)c1ccccn1,u,-3%,u,u,-1%
Cc1ccc(N2C(=O)N3[C@H](c4ccc(F)cc4)[C@@H]4C(=O)N(C5CCCCC5)C(=O)[C@@H]4[C@]3(C)C2=O)cc1,-31%,-3%,10µM*,0%,-1%
SMILES,HEK293 tox,GLP1R ag,GLP1R inv ag,BRCA1 expr act,Mito fusion yeast
CCOc1ccc(CCNC(=O)Nc2cccc(OC)c2)cc1OCC,-18%,-3%,11µM*,-8%,-3%
COc1ccc(Nc2cc(C(=O)NCc3ccccn3)c3ccccc3n2)c(OC)c1,x,x,x,x,0%
O=C(CN1CCCC1)N/N=C/c1c(O)ccc2ccccc12,4%,-6%,2.8µM*,-66%,2%
CC(C)(C)OC(=O)N(CCc1ccccc1)Cc1ccc(OCc2cccc(NC(=O)C3CCC3)c2)cc1,1%,5%,u,-27%,x
Cc1ccc(SCC(=O)Nc2ccc(-c3nc4ccccc4[nH]3)cc2)cc1,-14%,-25%,-13%,3.5µM*,-6%
CCOC(=O)c1ccc(NC(=O)CCc2c(C)nc3c(c(C)nn3C(C)(C)C)c2C)cc1,-22%,-6%,7.9µM*,-14%,x
C/C(=N/NC(=O)c1ccco1)c1ccc(NC(=O)c2ccc(Br)o2)cc1,8%,10%,2%,u,1%
CCOc1ccccc1NC(=O)C(Cc1ccccc1)NS(=O)(=O)c1ccc(Br)s1 (centres undefined),-7%,-13%,11µM*,-39%,x
CCOc1ccc(C2c3[nH]c4ccccc4c3CCN2C(=O)CSc2ccccc2)cc1 (centres undefined),3%,x,5µM*,x,x
COc1cccc(OCc2cc(C(=O)N(C)C3CCOCC3)no2)c1,-12%,1%,-8%,0%,-4%
Cc1ccc(-c2cnn(-c3cccc([N+](=O)[O-])c3)c2N)cc1,-18%,-1%,u,5.6µM*,-2%
O=C(N/N=C/c1c[nH]c2ccc(Br)cc12)c1ccn(Cc2ccc(Cl)cc2Cl)n1,-9%,-2%,11µM*,-69%,-8%
O=C(CSCCO)Nc1cccc([N+](=O)[O-])c1,-1%,1%,20%,-57%,0%
Cc1ccc(C)c(OCc2cc(C(=O)N3CCOCC3)no2)c1,3%,15%,-2%,18µM*,-4%
CCOCCn1c(COc2ccc(C)cc2)nc2ccccc21,0%,9%,7.1µM*,u,u
COc1ccc(C(=O)N2N=C(c3ccccc3)CC2(O)C(F)(F)F)cc1 (centres undefined),-12%,5%,u,-1%,2%
CC(NC(=O)c1ccco1)C12CC3CC(CC(C3)C1)C2 (centres undefined),1%,-2%,10µM*,1%,13%
CC(C)NC(=O)N1CCC(n2nccc2NC(=O)CCOc2ccccc2)CC1,-9%,-4%,-25%,9%,1%
Cc1ccc(-c2nc3c(c(SCC(=O)N4CCCC4)n2)COC(C)(C)C3)cc1,-5%,7%,-5%,29%,x
Cc1cccc(C(=O)Nc2sc(C)c(-c3ccccc3)c2C#N)c1,-15%,-1%,u,u,25%
CCCCOCCCNC(=O)C[C@@H]1C[C@@]2(C(=O)OCC)CCC=C2N(Cc2ccc3c(c2)OCO3)C1=O,-4%,5%,-22%,11%,x
Cc1cccc(CNC(=O)c2ccc(Cn3c(SCc4ccccc4)nc4cccnc43)cc2)c1,4%,x,-13%,x,x
c1ccc(-n2ncc3c(N4CCCCC4)ncnc32)cc1,4%,-5%,4µM*,u,-1%
CCN1C(=O)/C(=C/c2nc3ccccc3c(=O)n2-c2ccccc2)c2ccccc21,-16%,1%,2µM*,-80%,6%
CN(c1ccccc1)c1nc2ccsc2c(=O)s1,-1%,21%,0%,10µM*,10%

# Assay outcomes deposited in PubChem BioAssay by National Center for Advancing Translational Sciences (NCATS).
